In PubChem BioAssay AID1159554 (Broad Institute, 2015):
Out of some 94,000 compounds screened, about 2,100 (2.2%) were called active. This is one part of a sample in which actives are shown more often than they occur. Cut-off read from the data, not from the text of the source: active = activity change below about -80%; inconclusive = no clear call, values can overlap the other calls; inactive = above that.

Test: Dd2 malaria parasite growth inhibition – SYBR Green fluorescence, single dose replicates, primary screen (AID 1159554)
Conditions: P. falciparum Dd2 growth, 72 h, at 10 µM, stronger effect = lower value

Activity change, active:
C[C@@H]1CN([C@@H](C)CO)C(=O)c2cc(NC(=O)Nc3ccc(C(F)(F)F)cc3)ccc2O[C@@H](C)CCCCO[C@@H]1CN(C)C(=O)Nc1cccc2ccccc12 -85.5%, COc1ccc2c3c([nH]c2c1)[C@@H](CO)N(Cc1cc(F)ccc1F)CC31CCN(C(=O)C2CCC2)CC1 -88%, C[C@@H]1CN([C@@H](C)CO)S(=O)(=O)c2ccc(C#Cc3ccccc3)cc2O[C@@H]1CN(C)C(=O)C1CC1 -82.5%, C[C@@H]1CN([C@@H](C)CO)S(=O)(=O)c2ccc(/C=C/c3ccccc3)cc2O[C@H]1CN(C)Cc1cccnc1 -90.5%, COc1ccc(S(=O)(=O)N2CCCCN3[C@@H](CO)[C@@H](c4ccc(C#CCC(C)C)cc4)[C@@H]3C2)cc1 -87.6%, C[C@H](CO)N1C[C@H](C)[C@H](CN(C)Cc2ccc(C(=O)Nc3ccccc3N)cc2)Oc2c(NC(=O)Nc3ccccc3)cccc2C1=O -80.2%, C[C@H](CO)N1C[C@H](C)[C@H](CN(C)Cc2ccc(Oc3ccccc3)cc2)Oc2c(NC(=O)CCCCCC(=O)Nc3ccccc3N)cccc2C1=O -92.5%, C[C@H](CO)N1C[C@H](C)[C@@H](CN(C)S(=O)(=O)c2cccc(F)c2)OCc2ccccc2-c2c(n(C)c3ccccc23)C1=O -87.4%, COc1cccc(CN2CC3(CN(Cc4ccccn4)C3)c3c([nH]c4cc(OC)ccc34)[C@@H]2CO)c1 -87.9%, Cc1ccc(S(=O)(=O)N(C)C[C@H]2OCCCC[C@H](C)Oc3ccc(NC(=O)Cc4ccccc4)cc3C(=O)N([C@@H](C)CO)C[C@@H]2C)cc1 -81.9%, COc1cccc(C#Cc2cnc3c(c2)C(=O)N([C@H](C)CO)C[C@@H](C)[C@@H](CN(C)C(=O)C2CCC2)O3)c1 -84.4%, C[C@H]1CN([C@@H](C)CO)S(=O)(=O)c2ccc(C#Cc3ccccc3)cc2O[C@@H]1CN(C)C(=O)C1CC1 -86.3%, O=C(C1CCCCC1)N1[C@H](CO)[C@@H](c2ccccc2)C12CN(Cc1cccc(Cl)c1)C2 -90.7%, COc1ccc2c3c([nH]c2c1)[C@H](CO)N(C(=O)Nc1ccc(F)cc1)CC31CCN(CC2CCOCC2)CC1 -81.3%

Activity change, inactive:
C[C@@H]1CCCCO[C@@H](CN(C)S(C)(=O)=O)[C@H](C)CN([C@@H](C)CO)C(=O)c2cc(NC(=O)Nc3ccc4c(c3)OCO4)ccc2O1 33.8%, C[C@H](O)C#Cc1ccc2c(c1)O[C@H](CN(C)C(=O)C1CC1)[C@@H](C)CN([C@H](C)CO)S2(=O)=O 46.3%, CCCNC(=O)Nc1ccc2c(c1)C(=O)N(C)C[C@@H](OC)[C@H](C)CN(CCC)[C@@H](C)CO2 21.3%, COc1ccc2c3c([nH]c2c1)[C@H](CO)N(C(=O)Nc1ccc(F)cc1)CC31CCN(C(=O)Nc2c(C)noc2C)CC1 -35.3%, CCS(=O)(=O)Nc1ccc2c(c1)C(=O)N(C)[C@@H]1CC[C@H](CC(=O)N3CCCCC3)O[C@@H]1CO2 6.13%, Cn1cnc(CCNC(=O)C[C@H]2CC[C@@H]3[C@H](COC[C@H](O)CN3C(=O)C3CC3)O2)c1 -3%, O=C(C[C@@H]1CC[C@@H]2[C@H](COC[C@H](O)CN2C(=O)c2ccncc2)O1)NCc1cc(F)cc(F)c1 1.9%, O=C(NC1CCCCC1)N[C@H]1CC[C@H](CCNS(=O)(=O)c2ccc(F)cc2)O[C@H]1CO 24.8%, O=C(C[C@@H]1CC[C@H]2[C@@H](COC[C@@H](O)CN2CC2CC2)O1)NCc1ccc(Cl)cc1 -0.915%, O=C(NC[C@@H]1[C@H](c2ccccc2)[C@H](CO)N1CC1CCCC1)c1cccnc1 -5.05%, CO[C@@H]1CN(C)C(=O)c2cc(NC(=O)Nc3cc(F)ccc3F)ccc2OC[C@@H](C)N(C)C[C@H]1C -36.8%, C/C=C/c1ccc2c(c1)[C@H]1[C@H](CCN1S(=O)(=O)c1cn(C)cn1)[C@H](CO)N2 -1.2%, COc1ccc(S(=O)(=O)N(C)C[C@H]2OCCCC[C@H](C)Oc3ccc(NC(=O)CCC(F)(F)F)cc3C(=O)N([C@@H](C)CO)C[C@@H]2C)cc1 -55.8%, O=C(C1CCCC1)N1[C@H](CO)[C@H]2c3ccccc3N(S(=O)(=O)c3ccccc3)C[C@H]21 -20%, CN1c2ccc(C#Cc3ccccc3F)cc2[C@@H]2[C@@H](CCN2C(=O)Cc2cccnc2)[C@H]1CO -26.2%, C[C@@H]1CN([C@@H](C)CO)C(=O)c2c(c3ccccc3n2C)-c2ccccc2CO[C@@H]1CN(C)S(=O)(=O)CC(F)(F)F 20.5%, O=C(NCCN1CCCC1)[C@@H]1N[C@@H]2c3ccc(-c4ccccc4)c(=O)n3C[C@@H]2[C@H]1CO -12.1%, C/C=C/c1ccccc1[C@@H]1[C@@H](C#N)N(c2nc(CC)cs2)[C@@H]1CO -18.3%, CC(C)(C)[S@@](=O)N1Cc2cc(C(=O)NCc3ccc4c(c3)OCO4)nc(-c3cccc(-c4ccccc4)c3)c2[C@H]1CCO -48.4%, Cc1cc(C(=O)Nc2cccc3c2O[C@@H](CN(C)Cc2ccc(C(=O)O)cc2)[C@H](C)CN([C@@H](C)CO)C3=O)n(C)n1 6.12%, CC(C)NC(=O)Nc1ccc2c(c1)C(=O)N([C@@H](C)CO)C[C@@H](C)[C@H](CN(C)Cc1ccc(Cl)c(Cl)c1)OCCCC[C@H](C)O2 -77.6%, Cc1ccc(S(=O)(=O)Nc2ccc3c(c2)C(=O)N([C@H](C)CO)C[C@@H](C)[C@H](CN(C)Cc2ccccc2)OCCCC[C@H](C)O3)cc1 -43.7%, COc1ccc2c3c([nH]c2c1)[C@H](CO)N(Cc1nccs1)CC31CCN(C(=O)C2CCC2)CC1 -50%, O=C(NC1CCC1)[C@@H]1[C@@H](CO)[C@@H]2Cn3c(ccc(/C=C/c4ccccc4)c3=O)[C@@H]2N1Cc1ccncc1 -2.62%, COCC(=O)Nc1ccc2c(c1)C(=O)N(C)[C@H]1CC[C@@H](CC(=O)NCc3cccc(F)c3)O[C@H]1CO2 -2.71%, CCC(=O)N1[C@@H](CO)[C@@H](c2ccccc2)C12CN(C(=O)c1cnccn1)C2 -2.84%, CO[C@H]1CN(C)C(=O)c2cc(NC(=O)Nc3cccc(F)c3)ccc2OC[C@H](C)N(C(C)=O)C[C@H]1C -27.3%, COCC(=O)Nc1ccc2c(c1)OC[C@H](C)N(C)C[C@H](C)[C@@H](OC)CN(C)C2=O 26.8%, O=C(C[C@H]1CC[C@H]2[C@@H](COC[C@@H](O)CN2CC2CCOCC2)O1)NCc1ccc(Cl)cc1 -4.66%, COc1ccc2c3c([nH]c2c1)[C@@H](CO)N(Cc1ccncc1)CC31CN(C(=O)CN(C)C)C1 -8.59%, C[C@@H]1CN([C@H](C)CO)S(=O)(=O)c2ccc(-c3ccccc3)cc2O[C@@H]1CN(C)CC1CC1 -40.4%, C[C@H]1CN([C@@H](C)CO)C(=O)c2cccc(NC(=O)CCCCCC(=O)Nc3ccccc3N)c2O[C@@H]1CN(C)S(=O)(=O)c1cn(C)cn1 22.6%, C[C@H](CO)N1C[C@H](C)[C@@H](CN(C)Cc2cccc(F)c2)Oc2cc(C#CC3CC3)ccc2S1(=O)=O -15.8%, COc1ccccc1C#Cc1ccc([C@@H]2[C@H](CO)N3CCCCN(C(=O)C4CCCC4)C[C@@H]23)cc1 -47.8%, COC(=O)N(C)C[C@H]1OCc2ccccc2-c2ccccc2C(=O)N([C@@H](C)CO)C[C@H]1C 23.3%, COc1ccccc1-c1ccc2c(c1)O[C@@H](CN(C)C)[C@H](C)CN([C@H](C)CO)S2(=O)=O -28.9%, C[C@H]1CN([C@@H](C)CO)C(=O)c2cc(-c3ccncc3)cnc2O[C@@H]1CN(C)C(=O)C1CCCCC1 -1.12%, O=C(N[C@H]1CC[C@@H](CCNS(=O)(=O)Cc2ccccc2)O[C@H]1CO)c1ccccc1F -32.4%, C[C@@H]1CN([C@@H](C)CO)C(=O)c2c(c3ccccc3n2C)-c2ccccc2CO[C@H]1CN(C)S(=O)(=O)c1cccs1 -56.5%, CCC(=O)N1C[C@H](C)[C@H](OC)CN(C)C(=O)c2ccc(NC(=O)Nc3cccc(F)c3)cc2OC[C@@H]1C -41.8%, Cc1ccccc1S(=O)(=O)NCC[C@@H]1CC[C@H](NC(=O)C2CCCCC2)[C@@H](CO)O1 7.15%, COc1ccccc1S(=O)(=O)N[C@@H]1CC[C@@H](CCNC(=O)C2CCCCC2)O[C@@H]1CO -1.07%, C[C@@H]1CN([C@H](C)CO)C(=O)c2cc(Br)cnc2O[C@@H]1CN(C)Cc1cncnc1 25.3%, CO[C@H]1CN(C)C(=O)c2ccc(NC(=O)Nc3ccc4c(c3)OCO4)cc2OC[C@H](C)NC[C@H]1C 0.516%, C[C@@H]1CCCCO[C@H](CN(C)C(=O)CCC(F)(F)F)[C@H](C)CN([C@@H](C)CO)C(=O)c2cc(NC(=O)CCCCCC(=O)Nc3ccccc3N)ccc2O1 -41%, CN1C(=O)c2cc(NC(=O)C3CCCC3)ccc2OC[C@H]2O[C@H](CC(=O)NCc3ccccc3F)CC[C@H]21 -16.4%, COCCNC[C@@H]1[C@H](c2ccccc2)[C@H](CO)N1c1nc(C)c(C)s1 -28.1%
